Screens deposited in PubChem by National Center for Advancing Translational Sciences (NCATS).
Compounds with a hit are over-represented: about 3.7% of the library has one in this group of screens.
Nrf2 block: Nrf2 pathway inhibition. A549 ARE-Fluc reporter, luciferase luminescence, 18-24 h. Potency, µM (series often up to 46 µM), hits mostly inhibitors. actives 2.1% (n = 360,000); note: nearly all actives have a fitted effect of over 60% in size
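A549 ARE_Fluc cells, 5000/well, 5% FBS OPTI-MEM; compounds in dose-response, 18-24 h at 37 °C/5% CO2; CellTiter-Fluor viability read (Ex 405/Em 525), then BugLite luciferase luminescence = Nrf2 activity.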
A549 tox: A549 cytotoxicity, counter-screen for Nrf2 inhibitors; A549 ARE-Fluc cells, CellTiter-Fluor viability, 18-24 h; Potency, µM (highest dose often 46 µM), usual class: inhibitors; actives 0.16% (n = 390,000)
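Cytotoxicity counterscreen: CellTiter-Fluor fluorescence was measured in A549 ARE_Fluc cells after 18-24 h of compound exposure in a concentration series. The subsequent BugLite luminescent read reports ARE-luciferase activity.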
ELG1 repair inh: blocks ELG1-dependent DNA repair in HEK293T cells; Potency, µM (titrated, usually from 46.1 µM), actives largely listed as inhibitors; actives 2.3% (n = 330,000); HEK293T ELG1-luciferase reporter, luminescence, 16 h; DNA damage induced by 5-fluorouridine; note: nearly all actives have a fitted effect of over 55% in size
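DMSO vehicle served as the neutral condition. Each well held 2,000 cells given 5-fluorouridine plus compound; after 16 hr at 37 °C/5% CO2, ONE-Glo was added and luciferase measured 30 min later.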
Nrf2 activator: activators of Nrf2 (ARE) signaling; AREc32 ARE-luciferase reporter (MCF7-derived line), luminescence, 24 h; Potency, µM (highest dose often 46.1 µM), most hits filed as activators; actives 0.31% (n = 410,000); note: nearly all actives have a fitted effect of over 65% in size
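Quantitative high-throughput format: AREc32 reporter cells, 1000 per well, received compound by pin transfer and were incubated 24 hr at 37 deg C, 5% CO2, before Steady-Glo luminescence detection.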
ELG1 FLuc counter: luciferase inhibition in cell-free luciferin readout for ELG1 hits. actives 3% (n = 350). shares compounds with ELG1 repair inh. Potency, µM (top dose mostly 46.1 µM), most hits filed as inhibitors. cell-free firefly luciferase luminescence counter-screen, ViewLux
ELG1-Luc inh: confirmation of human ELG1-dependent DNA repair inhibitors; shares compounds with ELG1 repair inh; HEK293T ELG1-luciferase levels, luminescence; cells co-treated with 5-fluorouridine; Potency, µM (top dose mostly 46.1 µM), actives largely listed as inhibitors; actives 68% (n = 670); AID 624248; note: nearly all actives have a fitted effect of over 55% in size
Target sequence (Q96QE3 whole entry, looked up): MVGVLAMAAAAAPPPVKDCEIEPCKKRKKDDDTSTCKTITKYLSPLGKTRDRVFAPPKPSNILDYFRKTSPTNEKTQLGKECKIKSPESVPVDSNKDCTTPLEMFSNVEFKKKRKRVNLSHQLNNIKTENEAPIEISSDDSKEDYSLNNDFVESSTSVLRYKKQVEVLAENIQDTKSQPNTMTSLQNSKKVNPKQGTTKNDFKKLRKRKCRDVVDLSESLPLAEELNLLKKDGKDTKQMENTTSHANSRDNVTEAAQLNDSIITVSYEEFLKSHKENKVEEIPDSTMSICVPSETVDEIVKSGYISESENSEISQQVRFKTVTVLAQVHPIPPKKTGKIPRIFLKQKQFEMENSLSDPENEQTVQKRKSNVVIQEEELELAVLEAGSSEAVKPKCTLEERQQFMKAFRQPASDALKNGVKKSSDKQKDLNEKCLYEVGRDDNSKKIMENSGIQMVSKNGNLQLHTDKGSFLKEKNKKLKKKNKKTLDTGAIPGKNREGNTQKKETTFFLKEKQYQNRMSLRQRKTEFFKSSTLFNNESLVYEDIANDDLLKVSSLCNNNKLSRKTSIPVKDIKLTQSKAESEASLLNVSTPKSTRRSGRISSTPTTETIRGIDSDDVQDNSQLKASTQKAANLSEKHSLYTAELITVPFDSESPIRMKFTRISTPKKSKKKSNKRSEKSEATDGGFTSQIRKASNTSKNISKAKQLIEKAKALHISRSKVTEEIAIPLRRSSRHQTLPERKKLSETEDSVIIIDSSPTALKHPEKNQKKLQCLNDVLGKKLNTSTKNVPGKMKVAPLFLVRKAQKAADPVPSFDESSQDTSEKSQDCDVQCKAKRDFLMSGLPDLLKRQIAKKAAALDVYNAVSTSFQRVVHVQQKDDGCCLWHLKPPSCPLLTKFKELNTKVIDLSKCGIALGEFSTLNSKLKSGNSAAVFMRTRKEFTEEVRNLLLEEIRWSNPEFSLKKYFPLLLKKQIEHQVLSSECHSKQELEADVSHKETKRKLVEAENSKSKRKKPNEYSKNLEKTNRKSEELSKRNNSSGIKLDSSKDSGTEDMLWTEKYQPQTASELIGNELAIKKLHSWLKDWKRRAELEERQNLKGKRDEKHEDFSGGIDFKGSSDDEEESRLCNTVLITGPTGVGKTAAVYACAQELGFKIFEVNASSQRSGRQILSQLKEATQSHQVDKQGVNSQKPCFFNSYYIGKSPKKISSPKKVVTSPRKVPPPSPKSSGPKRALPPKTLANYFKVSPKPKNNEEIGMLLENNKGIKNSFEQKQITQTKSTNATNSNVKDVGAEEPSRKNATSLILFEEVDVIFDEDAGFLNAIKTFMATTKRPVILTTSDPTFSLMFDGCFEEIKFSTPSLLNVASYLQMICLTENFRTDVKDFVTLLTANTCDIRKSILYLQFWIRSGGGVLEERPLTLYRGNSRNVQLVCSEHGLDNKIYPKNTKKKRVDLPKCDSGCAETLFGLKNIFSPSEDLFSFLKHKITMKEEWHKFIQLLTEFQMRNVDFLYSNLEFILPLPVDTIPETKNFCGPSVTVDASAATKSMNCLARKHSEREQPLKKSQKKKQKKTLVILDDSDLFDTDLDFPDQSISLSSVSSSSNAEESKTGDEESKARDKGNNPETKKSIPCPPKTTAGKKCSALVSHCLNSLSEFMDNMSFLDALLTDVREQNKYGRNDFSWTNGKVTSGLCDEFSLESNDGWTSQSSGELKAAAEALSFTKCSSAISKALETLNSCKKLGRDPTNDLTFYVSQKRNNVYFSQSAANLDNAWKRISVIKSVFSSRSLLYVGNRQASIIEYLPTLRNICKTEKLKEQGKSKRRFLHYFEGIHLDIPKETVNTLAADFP
ELG1-Luc MMS: confirmation of human ELG1 repair inhibitors, MMS stimulated | actives 53% (n = 670) | shares compounds with ELG1 repair inh | Potency, µM (titrated, usually from 46.1 µM), hits mostly inhibitors | HEK293T luciferase-tagged ELG1 level, MMS stimulated | AID 624249; note: nearly all actives have a fitted effect of over 60% in size
ELG1 5FU viab: confirmation of ELG1 repair inhibitors: viability with 5FU. shares compounds with ELG1 repair inh. cell viability with 5-FU, ELG1-dependent repair. 670 tested, under 10 active. Potency, µM (highest dose often 46.1 µM), actives largely listed as cytotoxic;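 note: ELG1-luc HEK293T cells cotreated with 5-fluorouridine at 10 µM final; viability measured 16 h after compound addition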
ELG1 MMS cell: confirmation of ELG1 repair inhibitors: viability with MMS; AID 624251; shares compounds with ELG1 repair inh; Potency, µM (doses to about 46.1 µM), hits mostly cytotoxic; actives 33% (n = 670); Cell viability with MMS, ELG1-dependent DNA repair;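 note: ELG1-luc HEK293T cells co-treated with 10 µM MMS; viability read 16 h after compound addition; nearly all actives have a fitted effect of over 60% in size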
ELG1 unstim viab: affects unstimulated cell viability, ELG1 hit counter-screen. shares compounds with ELG1 repair inh. cell viability counter-screen, unstimulated, luminescence. Potency, µM (doses to about 45.9 µM), actives largely listed as cytotoxic. actives 8% (n = 900). AID 624252;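 note: compound exposure lasted 16 hours before reading; nearly all actives have a fitted effect of over 55% in size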
FLuc biochem: inhibits purified firefly luciferase, counter-screen for ELG1 hits | shares compounds with ELG1 repair inh | purified firefly luciferase, luminescence counter-screen | Potency, µM (doses to about 57.5 µM), most hits filed as inhibitors | actives 10% (n = 350) | AID 624253
Each line names hits and unclear results; the compound was inactive in the other large screens (follow-up assays come after a bar, where shown). Calls come from the whole dose curve; as a rule, active = well fitted curve in the direction sought with a large enough effect; inconclusive = small, poorly fitted or top-dose-only effect, or another doubt; inactive = no such curve, though single readings can be large; an effect the other way counts as inactive or inconclusive.

Cc1ccc(S(=O)(=O)NCCc2nnc3ccc(SCC(=O)Nc4nc5ccccc5s4)nn23)cc1	none (no result: Nrf2 block, A549 tox, Nrf2 activator) | ELG1 FLuc counter inconclusive | ELG1-Luc inh inactive | ELG1-Luc MMS inactive | ELG1 5FU viab inactive | ELG1 MMS cell inactive | ELG1 unstim viab inactive | FLuc biochem inactive
CCOc1ccc(C(c2c(O)cc(C)n(CCOC)c2=O)N2CCN(c3ccc(F)cc3)CC2)cc1 (configuration not stated)	none (no result: Nrf2 block, ELG1 repair inh)
COc1cc(OC)cc(-c2cc3ccc(OC)cc3cn2)c1	Nrf2 block inconclusive, ELG1 repair inh inconclusive
COC(=O)c1ccc(OCC2c3cc(OC)c(OC)cc3CCN2C(=O)Cc2ccccc2)cc1 (configuration not stated)	none (no result: Nrf2 block, ELG1 repair inh)
Fc1ccccc1-c1csc(=Nc2cccnc2)n1CC1CCCO1 (configuration not stated)	ELG1 repair inh inconclusive | ELG1 FLuc counter inactive | ELG1-Luc inh inconclusive | ELG1-Luc MMS 22µM | ELG1 5FU viab inactive | ELG1 MMS cell 16µM | ELG1 unstim viab inconclusive | FLuc biochem inactive
COc1ccc2c(c1OC)C(=O)N1c3ccccc3C(=O)N(c3ccccc3)C21 (configuration not stated)	ELG1 repair inh inconclusive | ELG1 FLuc counter inactive | ELG1-Luc inh 2.2µM | ELG1-Luc MMS 5µM | ELG1 5FU viab inactive | ELG1 MMS cell inconclusive | ELG1 unstim viab inconclusive | FLuc biochem inactive
CCc1noc(C)c1C(=O)N1CCN(c2ccc([N+](=O)[O-])cc2)CC1	none (no result: Nrf2 block, A549 tox, ELG1 repair inh)
O=C(CSc1nnc(Cc2ccccc2)o1)Nc1ccc(Br)cn1	none | ELG1 FLuc counter inactive | ELG1 unstim viab inactive | FLuc biochem inactive
O=C(CSc1nnc(-c2ccc(O)cc2)o1)Nc1ccccc1	Nrf2 block inconclusive, ELG1 repair inh inconclusive | ELG1 FLuc counter inactive | ELG1 unstim viab inconclusive | FLuc biochem inconclusive
O=C(Nc1cccc(F)c1)C1CC(=O)N(c2ccc(Br)cc2)C1 (configuration not stated)	none
C[C@H](CO)N1C[C@H](C)[C@@H](CN(C)C(=O)Nc2ccc(C(F)(F)F)cc2)Oc2c(NC(=O)CCC(F)(F)F)cccc2C1=O	ELG1 repair inh 1.83µM | ELG1-Luc inh 3.53µM | ELG1-Luc MMS inactive | ELG1 5FU viab inconclusive | ELG1 MMS cell inactive | ELG1 unstim viab inactive
COCCn1c(SCC(=O)Nc2ccc(S(N)(=O)=O)cc2)nc2ccccc21	none
Cc1ccc(NC(=O)C2CC(=O)N(c3ccccc3Cl)C2)cc1S(=O)(=O)N1CCOCC1 (configuration not stated)	Nrf2 block inconclusive (no result: ELG1 repair inh)
Cc1cccc(Cn2c(=O)n(Cc3ccccc3)c(=O)c3c2c2cc(C)ccc2n3C)c1	Nrf2 block inconclusive (no result: ELG1 repair inh)
CCCN(C(=O)CSCC(=O)Nc1ccc(OC)cc1)c1c(N)n(Cc2ccccc2)c(=O)[nH]c1=O	none
COc1ccc(-c2cnc(-c3cccnc3)o2)cc1	none (no result: Nrf2 block, A549 tox, ELG1 repair inh, Nrf2 activator) | ELG1 unstim viab inactive
COc1ccc(C(=O)c2ccccc2)c2c(O)ccc(C(=O)c3ccccc3)c12	ELG1 repair inh inconclusive | ELG1-Luc inh 5µM | ELG1-Luc MMS 1.6µM | ELG1 5FU viab inactive | ELG1 MMS cell 2.2µM | ELG1 unstim viab inconclusive
CCCNC(=O)C(=O)Nc1ccc2c(c1)N(S(=O)(=O)c1cccs1)CCC2	ELG1 repair inh 3.26µM | ELG1-Luc inh 15.8µM | ELG1-Luc MMS 5.6µM | ELG1 5FU viab inconclusive | ELG1 MMS cell inconclusive | ELG1 unstim viab inactive
Cc1cc(NC(=O)c2c(F)cccc2F)n(-c2nc3ccccc3[nH]2)n1	Nrf2 block inconclusive, A549 tox inconclusive, ELG1 repair inh inconclusive
